According to PubChem BioAssay (Tox21):
“And” between values parts separate entries of the source, which are not always exact repeats. Equal entries are not always repeated. Records with an inconclusive call do not appear. The source made the active and inactive calls. Unless noted, calls come from the whole dose curve; as a rule, active = well fitted curve in the direction sought with a large enough effect in the repeat runs; inconclusive = weak or mixed curves; inactive = no such curve, though single readings can be large; an effect the other way counts as inactive or inconclusive.

How the values were obtained:
[1] = qHTS assay to identify small molecule antagonists of the constitutive androstane receptor (CAR) signaling pathway - cell viability counter screen (AID 1224837); note: nearly all actives have a fitted effect of over 45% in size
How it was run: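 Read-out: CellTiter-Fluor fluorescence after 23 hr at 37 C/5% CO2. Cells: HepG2 double-stable for hCAR and CYP2B6-2.2kb. Compounds tested at 15 concentrations in the presence of CITCO, final concentration 50 nM.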

[2] = molecular target: Nuclear receptor subfamily 1 group I member 3 (Homo sapiens) (UniProt Q14994); test: qHTS assay to identify small molecule antagonists of the constitutive androstane receptor (CAR) signaling pathway (AID 1224838);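 note: HepG2 cells stably expressing hCAR with CYP2B6 luciferase reporter stimulated by CITCO; nearly all actives have a fitted effect of over 40% in size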
How it was run: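 Read-out: ONE-Glo luciferase luminescence after 30 min at room temperature. HepG2-CYP2B6-hCAR double-stable cells, compounds in 15-point titration plus 50 nM CITCO final, 24 h at 37 C/5% CO2.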

[3] = molecular target: Nuclear receptor subfamily 1 group I member 3 (Homo sapiens) (UniProt Q14994); test: qHTS assay to identify small molecule agonists of the constitutive androstane receptor (CAR) signaling pathway (AID 1224839);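 note: HepG2 cells stably carrying human CAR and a CYP2B6 luciferase reporter; nearly all actives have a fitted effect of over 15% in size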
How it was run: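 Luminescence read-out (ONE-Glo, 30 min, room temperature) from double-stable HepG2-CYP2B6-hCAR cells exposed 24 h to 15-point compound series in presence of 0.75 uM PK11195 final.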

[4] = qHTS assay to identify small molecule antagonists of the estrogen related receptor signaling pathway with the pleiotropic PPARgamma coactivator (PGC) from Tox21 10K library - cell viability counter screen (AID 1224840; active = well fitted cell-killing curve with a large enough effect in the repeat runs, not every such curve was filed as active; note: nearly all actives have a fitted effect of over 40% in size)
How it was run: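 Fluorescence read-out of CellTiter-Fluor viability reagent, added after cells had been exposed to compound in DMSO for 17.5 h at 37 C; 30 min development at 37 C/5% CO2. Cells: PGC/ERR line, 2,000/well.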

[5] = molecular target: Thyrotropin receptor (Homo sapiens) (UniProt P16473); test: qHTS assay to identify small molecule agonists of the thyroid stimulating hormone receptor (TSHR) signaling pathway (AID 1224843; calls by dose curve; note: nearly all actives have a fitted effect of over 45% in size)
How it was run: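 Agonist-mode screen: TSHR HEK293 cells received test chemicals for half an hour at room temperature, then HTRF cAMP detection reagents for one hour prior to fluorescence measurement. Each chemical ran as a 15-concentration series, triplicated.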

[6] = qHTS assay to identify small molecule agonists of the hypoxia (HIF-1) signaling pathway - cell viability counter screen (AID 1224844; calls by dose curve; note: nearly all actives have a fitted effect of over 50% in size)
How it was run: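 CellTiter-Glo luminescence read-out, 30 min RT, taken in the same wells as the beta-lactamase HRE reporter assay; HRE-bla ME-180 cells, 0.5% dialyzed FBS, 17 hr compound treatment at 37C, 5% CO2.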

[7] = qHTS assay to identify small molecule agonists of H2AX (AID 1224845; active = well fitted activation curve with a large enough effect in the signal ratio in the repeat runs, not every such curve was filed as active; the % refers to the signal ratio)
How it was run: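 Wild-type CHO-K1 cells, plated overnight, exposed 3hr at 37C to 15 concentrations (0.76% DMSO final). Lysed, then HTRF anti-pH2AX (S139) cryptate and anti-H2AX-d2 antibodies, 24 hr room temperature; 665/620 nm emission read.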

[8] = qHTS assay to identify small molecule agonists of H2AX - cell viability counter screen (AID 1224847; calls by dose curve; note: top concentration of the series differs between compounds; nearly all actives have a fitted effect of over 30% in size)
How it was run: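 CHO-K1 wt, 1000 cells/well, o/n 37C; cpds 15 conc, 3 h 37C, 0.76% DMSO; CellTiter-Glo, 30 min RT, luminescence.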

[9] = qHTS RealTime-Glo MT Cell Viability Assay in HepG2 cells - 24 hour (AID 1224867); note: nearly all actives have a fitted effect of over 50% in size
How it was run: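 qHTS, HepG2, 600 cells/well, RealTime-Glo (NanoLuc + prosubstrate) added with cells; 5 h preincubation; DMSO compound addition; 37 C; luminescence at 0/8/16/24/32/40 h.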

[10] = qHTS RealTime-Glo MT Cell Viability Assay in HEK293 cells - 32 hour (AID 1224868); note: top concentration of the series differs between compounds; nearly all actives have a fitted effect of over 50% in size
How it was run: (§1)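 Assay medium contained NanoLuc luciferase plus cell-permeant prosubstrate, added with HEK293 cells at 600 cells/well. After 5 h at 37 C/5% CO2 compounds were added; plates stayed at 37 C for 40 h with serial luminescence reads.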

[11] = A CellTox Green Cytotoxicity Assay to monitor cytotoxicity in HEK293 cells - 0 hour (AID 1224869); note: nearly all actives have a fitted effect of over 50% in size
How it was run: (§2)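 Read-out: fluorescence of a cell-impermeant cyanine dye staining DNA of dead cells, proportional to cytotoxicity. HEK293, 600 cells/well with reagent, compound (23 nL DMSO) added after 5 h; reads at 0, 8, 16, 24, 32, 40 h.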

[12] = qHTS RealTime-Glo MT Cell Viability Assay in HepG2 cells - 40 hour (AID 1224870); note: nearly all actives have a fitted effect of over 50% in size
How it was run: (§3)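 HepG2 cells (600/well) mixed with RealTime-Glo MT reagent, settled 5 h at 37 C/5% CO2 before compound addition. Nonlytic NanoLuc luminescence from viable-cell prosubstrate reduction read repeatedly during 40 h treatment at 37 C.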

[13] = A CellTox Green Cytotoxicity Assay to monitor cytotoxicity in HEK293 cells - 40 hour (AID 1224871); note: nearly all actives have a fitted effect of over 45% in size
How it was run: as §2

[14] = qHTS RealTime-Glo MT Cell Viability Assay in HEK293 cells - 16 hour (AID 1224872)
How it was run: as §1

[15] = qHTS RealTime-Glo MT Cell Viability Assay in HepG2 cells - 8 hour (AID 1224873); note: nearly all actives have a fitted effect of over 55% in size
How it was run: as §3

[16] = A CellTox Green Cytotoxicity Assay to monitor cytotoxicity in HEK293 cells - 24 hour (AID 1224875); note: nearly all actives have a fitted effect of over 45% in size
How it was run: as §2

[17] = A CellTox Green Cytotoxicity Assay to monitor cytotoxicity in HepG2 cells - 16 hour (AID 1224876); note: nearly all actives have a fitted effect of over 45% in size
How it was run: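 HepG2, 600 cells/well premixed w/ CellTox Green; 5 h settle, 37 C/5% CO2; pintool cpd add (DMSO); 37 C, 40 h; fluorescence read at 0, 8, 16, 24, 32, 40 h.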

[18] = qHTS assay to identify small molecule agonists of the hypoxia (HIF-1) signaling pathway (AID 1224846; active = well fitted activation curve with a large enough effect in the signal ratio in the repeat runs, not every such curve was filed as active; the % refers to the signal ratio)
How it was run: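 Beta-lactamase FRET read-out (CCF4-AM substrate) from ME-180 cells carrying an HRE-driven bla reporter, after 17 hrs compound exposure at 37C/5% CO2. Cells were seeded at 2,000 per well in 0.5% dialyzed FBS medium and preincubated 5 hrs.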

[19] = qHTS RealTime-Glo MT Cell Viability Assay in HEK293 cells - 40 hour (AID 1224874); settings: RealTime-Glo luminescence; max response: stronger effect = lower value; note: nearly all actives have a fitted effect of over 50% in size
How it was run: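 Luminescence readout at each listed time point; HEK293, 600 cells/well, RealTime-Glo MT reagent added with cells; compounds pinned (23 nL in DMSO) after 5 h at 37 C; continuous culture at 37 C.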

[20] = qHTS assay to identify small molecule agonists of the estrogen related receptor (ERR) signaling pathway from Tox21 library (AID 1224849; calls by dose curve; note: nearly all actives have a fitted effect of over 15% in size); settings: ERR reporter cell line, ONE-Glo luciferase, 18 h; at 92.4 µM (top of the series)
How it was run: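 Luminescence readout (ONE-Glo, 30 min RT) after 18 h compound exposure at 37 C of NTP-supplied ERR reporter cells; cells were plated 6 h before compound addition by pin tool.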
% is set by controls: 0 for no effect and ±100 for the full control effect.

Chain of Thyrotropin receptor (Homo sapiens) (P16473 whole entry, looked up): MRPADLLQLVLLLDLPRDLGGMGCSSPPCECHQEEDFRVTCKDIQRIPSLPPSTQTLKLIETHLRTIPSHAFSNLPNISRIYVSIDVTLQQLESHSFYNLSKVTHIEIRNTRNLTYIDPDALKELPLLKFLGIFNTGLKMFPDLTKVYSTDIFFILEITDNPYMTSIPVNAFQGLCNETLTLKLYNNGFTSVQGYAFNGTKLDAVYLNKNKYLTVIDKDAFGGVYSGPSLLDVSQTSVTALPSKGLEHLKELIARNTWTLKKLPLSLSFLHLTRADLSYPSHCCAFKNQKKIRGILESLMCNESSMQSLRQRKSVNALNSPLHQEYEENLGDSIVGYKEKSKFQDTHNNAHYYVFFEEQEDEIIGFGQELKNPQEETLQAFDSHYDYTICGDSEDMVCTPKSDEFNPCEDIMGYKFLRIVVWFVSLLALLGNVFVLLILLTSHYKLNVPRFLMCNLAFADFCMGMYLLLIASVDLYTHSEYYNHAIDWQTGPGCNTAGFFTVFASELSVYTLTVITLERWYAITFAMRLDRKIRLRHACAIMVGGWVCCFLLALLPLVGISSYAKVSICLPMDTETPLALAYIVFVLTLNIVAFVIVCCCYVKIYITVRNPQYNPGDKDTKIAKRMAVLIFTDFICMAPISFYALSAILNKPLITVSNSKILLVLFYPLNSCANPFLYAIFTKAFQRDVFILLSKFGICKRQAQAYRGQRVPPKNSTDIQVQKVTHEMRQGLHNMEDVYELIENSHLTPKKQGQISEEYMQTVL
Chain of Nuclear receptor subfamily 1 group I member 3 (Homo sapiens) (Q14994 whole entry, looked up): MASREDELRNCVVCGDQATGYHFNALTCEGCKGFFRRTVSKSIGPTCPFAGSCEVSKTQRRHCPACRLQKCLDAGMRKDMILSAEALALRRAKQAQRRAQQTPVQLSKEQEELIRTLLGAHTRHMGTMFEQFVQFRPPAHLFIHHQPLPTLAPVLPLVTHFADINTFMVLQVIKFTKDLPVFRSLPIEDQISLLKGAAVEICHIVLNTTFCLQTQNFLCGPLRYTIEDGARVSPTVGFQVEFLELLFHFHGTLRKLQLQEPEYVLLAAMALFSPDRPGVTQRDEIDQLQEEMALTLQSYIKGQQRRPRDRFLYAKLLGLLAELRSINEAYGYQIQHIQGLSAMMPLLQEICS

COc1ccc(Cl)cc1C(=O)NCCc1ccc(S(=O)(=O)NC(=O)NC2CCCCC2)cc1
inactive: Potency [1] | Potency [2] | Potency [3] | Potency [4] | Potency [5] | Potency [6] | Potency [7] | Potency [8] | outcome [9] | Potency [10] | outcome [11] | outcome [12] | Potency [13] | Potency [14] | outcome [15] | Potency [16] | Potency [17]

O=c1[nH]c(=O)n([C@H]2CCCO2)cc1F
inactive: Potency [1] | Potency [2] | Potency [3] | Potency [4] | Potency [5] | Potency [6] | Potency [7] | outcome [18] | Potency [8] | Potency [10] | outcome [11] | outcome [12] | Potency [13] | Potency [14] | outcome [15] | max response [19] -9.43% and 1.8% | Potency [16] | Potency [17]

COS(C)(=O)=O
inactive: Potency [1] | Potency [2] | Potency [3] | Potency [4] | Potency [5] | Potency [6] | Potency [7] | outcome [18] | Potency [8] | activity change, positive = activation [20] 1.76% and -2.76% | outcome [9] | Potency [10] | outcome [11] | outcome [12] | Potency [13] | Potency [14] | outcome [15] | max response [19] 0.0927% and -3.51% | Potency [16] | Potency [17]

O=C1CCC(N2C(=O)c3ccccc3C2=O)C(=O)N1 (configuration not stated)
inactive: Potency [1] | Potency [2] | Potency [3] | Potency [4] | Potency [5] | Potency [6] | Potency [7] | Potency [8] | outcome [9] | Potency [10] | outcome [11] | outcome [12] | Potency [13] | Potency [14] | max response [19] 7.18% and -6.83% | Potency [16] | Potency [17]
